Data as given in PubChem BioAssay AID1159580 (chemical genetic matrix, 2015).
Values joined by “and” are separate entries in the source; they are usually repeats but may differ in a detail not shown here. Identical values can stand only once. The campaign covered roughly 5,500 compounds. About 2,000 (36%) were called active. About 18% were inconclusive and are not listed. No stated cut-off is given here; in the data, active means normalized growth mostly below about 0.91 (no sharp cut-off); inconclusive means no clear call, values can overlap the other calls; inactive means mostly above about 0.92. This is one part of the list.

Assay: chemical genetic growth profiling, strain panel (AID 1159580);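 further: tested at 20 µM; growth read once vehicle control cultures reached saturation at 30 °C; 1 = growth at the plate median or of vehicle wells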
Conditions: S. cerevisiae deletion strains, growth OD

Measured: normalized growth

CC[C@H](/C=C/C(C)C1CCC2C3CCC4=CC(=O)CC[C@]4(C)C3CC[C@]12C)C(C)C (some centres not stated)
inactive: locus YBR021W, strain FUR4, stronger effect = lower value 1.01 | locus YBR229C, strain ROT2, stronger effect = lower value 1 | locus YCL029C, strain bik1, stronger effect = lower value 1.02 | locus YDL035C, strain GPR1, stronger effect = lower value 1.02 | locus YDL074C, strain BRE1, stronger effect = lower value 1.02 | locus YDL101C, strain DUN1, stronger effect = lower value 1.01 | locus YDL134C, strain PPH21, stronger effect = lower value 1.03 | locus YDL185W, strain tfp1, stronger effect = lower value 1.01 | locus YDL192W, strain arf1, stronger effect = lower value 1 | locus YDR101C, strain arx1, stronger effect = lower value 1.01 | locus YDR162C, strain NBP2, stronger effect = lower value 1.03 | locus YDR318W, strain mcm21, stronger effect = lower value 1 | locus YDR388W, stronger effect = lower value 1.01 | locus YDR502C, strain sam2, stronger effect = lower value 1.02 | locus YEL061C, strain CIN8, stronger effect = lower value 1 | locus YER110C, stronger effect = lower value 1 | locus YER155C, strain BEM2, stronger effect = lower value 1.01 | locus YER167W, strain BCK2, stronger effect = lower value 1.02 | locus YGL078C, strain dbp3, stronger effect = lower value 1.01 | locus YGL086W, strain mad1, stronger effect = lower value 0.997 | locus YGL248W, strain PDE1, stronger effect = lower value 1.02 | locus YGR078C, strain PAC10, stronger effect = lower value 1.03 | locus YGR135W, strain pre9, stronger effect = lower value 1 | locus YGR252W, strain gcn5, stronger effect = lower value 1.01 | locus YHR030C, strain SLT2, stronger effect = lower value 1.01 and 1.1 | locus YHR079C, strain IRE1 (second series), stronger effect = lower value 0.991 | locus YHR079C, strain IRE1, stronger effect = lower value 1.07 | locus YHR094C, strain hxt1, stronger effect = lower value 0.99 | locus YHR129C, strain ARP1, stronger effect = lower value 1.01 | locus YHR200W, strain rpn10, stronger effect = lower value 1 | locus YIL066C, strain RNR3, stronger effect = lower value 1.03 | locus YIL073C, strain SPO22, stronger effect = lower value 1.05 | locus YIL125W, strain kgd1, stronger effect = lower value 1.01 | locus YIR030C, strain dcg1, stronger effect = lower value 1 | locus YJL095W, strain BCK1, stronger effect = lower value 1.02 and 1.05 | locus YJL134W, strain LCB3, stronger effect = lower value 1.01 | locus YJL168C, strain set2, stronger effect = lower value 1 | locus YJL187C, strain SWE1 (second series), stronger effect = lower value 1.02 | locus YJR043C, strain POL32, stronger effect = lower value 1.03 | locus YJR066W, strain TOR1, stronger effect = lower value 0.985 | locus YJR075W, strain HOC1, stronger effect = lower value 1.02 | locus YKL009W, strain mrt4, stronger effect = lower value 1.04 | locus YKL068W, stronger effect = lower value 1.01 | locus YKL085W, strain MDH1 (second series), stronger effect = lower value 1.01 | locus YKL085W, strain MDH1, stronger effect = lower value 1.01 | locus YKL190W, strain CNB1, stronger effect = lower value 1.01 | locus YKR001C, strain vps1, stronger effect = lower value 1.02 | locus YLR039C, strain RIC1, stronger effect = lower value 1.07 | locus YLR058C, strain SHM2, stronger effect = lower value 1.01 | locus YLR102C, strain apc9, stronger effect = lower value 0.999 | locus YLR113W, strain HOG1, stronger effect = lower value 1.04 | locus YLR262C, strain YPT6, stronger effect = lower value 1.06 | locus YLR268W, strain sec22, stronger effect = lower value 1.02 | locus YLR330W, strain CHS5, stronger effect = lower value 1.01 | locus YLR342W, strain FKS1 (second series), stronger effect = lower value 0.996 | locus YLR371W, strain rom2, stronger effect = lower value 1.02 | locus YLR418C, strain cdc73, stronger effect = lower value 1.01 | locus YML016C, strain PPZ1, stronger effect = lower value 1 | locus YML032C, strain rad52, stronger effect = lower value 1.01 | locus YML124C, strain tub3, stronger effect = lower value 1 | locus YMR078C, strain ctf18, stronger effect = lower value 1 | locus YMR223W, strain ubp8, stronger effect = lower value 1.01 | locus YMR263W, strain SAP30, stronger effect = lower value 1.01 | locus YMR307W, strain GAS1, stronger effect = lower value 1.04 | locus YNL067W, strain RPL9B, stronger effect = lower value 1.02 | locus YNL153C, strain GIM3, stronger effect = lower value 1.01 | locus YNL183C, strain NPR1, stronger effect = lower value 0.996 | locus YNL233W, strain BNI4, stronger effect = lower value 1.02 | locus YNL250W, strain rad50, stronger effect = lower value 1 | locus YNL271C, strain bni1, stronger effect = lower value 1.01 | locus YNL298W, strain CLA4, stronger effect = lower value 1 | locus YNL307C, strain MCK1, stronger effect = lower value 1.01 | locus YNL322C, strain KRE1, stronger effect = lower value 1.02 | locus YNR052C, strain pop2, stronger effect = lower value 1.01 | locus YOL006C, strain TOP1, stronger effect = lower value 1.13 | locus YOL012C, strain htz1 1.25 | locus YOL147C, strain pex11, stronger effect = lower value 1 | locus YOR061W, strain CKA2, stronger effect = lower value 1.01 | locus YOR069W, strain VPS5, stronger effect = lower value 1.01 | locus YOR136W, strain idh2, stronger effect = lower value 1 | locus YOR144C, strain elg1, stronger effect = lower value 0.994 | locus YOR184W, strain ser1, stronger effect = lower value 0.999 | locus YOR231W, strain MKK1, stronger effect = lower value 1.08 | locus YOR316C, strain cot1, stronger effect = lower value 1 | locus YPL055C, strain LGE1, stronger effect = lower value 1.04 | locus YPL241C, strain CIN2, stronger effect = lower value 1.01 | locus YPL256C, strain CLN2, stronger effect = lower value 1.03 | locus YPR119W, strain clb2, stronger effect = lower value 1 | locus YPR141C, strain kar3, stronger effect = lower value 1.01 | locus YPR163C, strain tif3, stronger effect = lower value 1.01 | locus YPR167C, strain met16, stronger effect = lower value 1.03 | strain wtn01, stronger effect = lower value 0.992
